Assay results: PubChem BioAssay
Entries with a potency or affinity are not part of this list. Calls of active or inactive are those of the source. No rule for the calls is given here.

Experiment: toxicity toward HepG2 liver cells – cell-based, plate reader, cherry-pick, antagonist series, cytotoxicity control, dose response (AID 743416)
Settings: series mostly up to 26 µM

| SMILES | outcome |
| --- | --- |
| COc1cc(NC(=O)c2cccs2)c(C(=O)OCC(=O)c2cc(C)n(-c3ccccc3)c2C)cc1OC | inactive |
| COc1ccc(-c2cc(C(=O)N3CCOCC3)no2)cc1 | inactive |
| CC(C)Nc1ncnc2c1cnn2-c1ccc(Cl)cc1 | inactive |
| CC(C)Oc1ccc(CNC(=O)CC(c2ccccc2)c2cc(Cl)ccc2O)cc1 (centres undefined) | inactive |
| CN(C)c1ccc(C2NC(=O)c3ccccc3N2)cc1 (centres undefined) | inactive |
| CC(C)(C)c1ccc(C(=O)NCCOc2ccccc2F)cc1 | inactive |
| Cc1nc2c(OCCC3CCCCC3)cccn2c1N(C)C(=O)CCC1CCCC1 | inactive |
| Cc1cc(C(=O)COC(=O)C2CC2)c(C)n1-c1ccc(F)cc1 | inactive |
| Cc1ccc2nc(NC(=O)CCCC(=O)O)sc2c1 | inactive |
| COc1ccc(-c2cc(C)nc3c(-c4ccccc4)cnn23)cc1 | inactive |
| CSc1ccc(NC(=O)Nc2cc(C)ccn2)cc1 | inactive |
| O=C1OCCC1Sc1nnc(-c2ccc(Cl)cc2Cl)o1 (centres undefined) | inactive |
| C=CCNc1nc(-c2cc3ccccc3o2)cs1 | inactive |
| CCc1nc(Sc2nnnn2-c2ccccc2)c2c3c(sc2n1)CCCC3 | inactive |
| Cc1cc(C(=O)Nc2ccc(N3CCCCC3)cc2)no1 | inactive |
| C[C@H](CO)N1C[C@H](C)[C@H](CN(C)C(=O)Nc2cccc3ccccc23)OCCCC[C@H](C)Oc2ccc(NC(=O)NC3CCCCC3)cc2C1=O | inactive |
| Cc1ccc(C(=O)CN2C(=O)c3ccccc3S2(=O)=O)cc1 | inactive |
| COc1ccc(/C=C/C(=O)Nc2ccccc2C(=O)O)cc1OC | inactive |
| CC(C)(C)n1ncc2c(=O)n(CC(=O)OCc3ccccc3)cnc21 | inactive |
